# Records with an inconclusive call do not appear. A call without a number means that no potency is given here. Active and inactive are the calls of the source. Calls come from the whole dose curve; as a rule, active = well fitted inhibition curve with a large enough effect; inconclusive = small, poorly fitted or top-dose-only effect; inactive = flat fitted curve, though single readings scatter.
# System: W2
# Assay: qHTS profiling for inhibitors of Plasmodium falciparum proliferation (AID 504749); note: nearly all actives have a fitted effect of over 60% in size
# Conditions: P. falciparum in erythrocytes, SYBR Green DNA, 72 h; series mostly up to 28.7 µM
# Outline: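 Readout was DNA-dye fluorescence from lysed cultures, ex 485/em 535 nm. Parasitized red cells had grown 72 h with compound; data scaled between 0.29 uM artemisinin and DMSO wells and corrected using vehicle-only plates.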
row,Compound,Potency
1,CCC(=O)c1ccc(O)cc1,inactive
2,Cc1cc(CC(=O)O)n(C)c1C(=O)c1ccc(Cl)cc1,inactive
3,CC12CCC(CC1)C(C)(C)O2,inactive
4,COc1cc(C(=O)N2CCOCC2)cc(OC)c1OC,inactive
5,CCCOC(=O)c1ccccc1,inactive
6,OCC(O)CN1CCN(c2ccccc2)CC1 (stereo not drawn),inactive
7,O=C1NS(=O)(=O)c2ccccc21,inactive
8,CC(=O)Oc1ccc(C2(c3ccc(OC(C)=O)cc3)C(=O)Nc3ccccc32)cc1,inactive
9,CC(=O)Nc1ccc(/C=N/NC(N)=S)cc1,inactive
10,O=C(O)CC(O)C(=O)O (stereo not drawn),inactive
11,O=C(CCCN1CCN(c2ccccn2)CC1)c1ccc(F)cc1,inactive
12,CC1=C(/C=C/C(C)=C/C=C/C(C)=C/C(=O)O)C(C)(C)CCC1,inactive
13,Nc1nc2c(ncn2CCC(CO)CO)c(=O)[nH]1,inactive
14,O=C(O)c1ccccn1,inactive
15,Nc1ncnc2c1ncn2[C@@H]1O[C@H](CO)[C@@H](O)[C@H]1O,inactive
16,Cn1c(=O)c2c(ncn2CC2OCCO2)n(C)c1=O,inactive
17,NC(CSCC(=O)O)C(=O)O (stereo not drawn),inactive

row,Compound,Potency
1,O=C(O)c1ccccc1O,inactive
2,CCCCCCCCCCCCOS(=O)(=O)O,inactive
3,CCCCC(CC)COC(=O)c1ccccc1O (stereo not drawn),inactive
4,CC(O)CN(CCN(CC(C)O)CC(C)O)CC(C)O (stereo not drawn),inactive
5,Cc1ncc(COP(=O)(O)O)c(C=O)c1O,inactive
6,CC[C@@]1(c2ccccc2)NC(=O)N(C)C1=O,inactive
7,[O-][n+]1cccc(CO)c1,inactive
8,Oc1cccc(O)c1,inactive
9,CCn1cc(C(=O)O)c(=O)c2cnc(N3CCNCC3)nc21,inactive
10,CCC(=O)Nc1ccc(O)cc1,inactive
11,O=c1cc[nH]c(=O)[nH]1,inactive
12,C=Cc1c(C)c2cc3[nH]c(cc4nc(cc5nc(cc1[nH]2)C(C)=C5CCC(=O)O)C(CCC(=O)O)=C4C)c(C)c3C=C,inactive
13,CC(O)COc1ccccc1 (stereo not drawn),inactive
14,NS(=O)(=O)c1cc2c(cc1Cl)NC(CSCc1ccccc1)=NS2(=O)=O,inactive
15,CCCCCCCCCCCCCCCCCCOCC(O)CO (stereo not drawn),inactive
16,CC1(C)[C@@H]2CC[C@@]1(C)C(=O)C2,inactive

# Source: PubChem BioAssay (NCATS)
